# Columns and labels:
# Test in all cases: DAPPL (digital affinity profiling via proximity ligation, sequencing); 10 mM Tris-HCl pH 7.5, 50 mM NaCl, 1 mM DTT, 4% glycerol, room temperature, 30 min; GST-TFs on glutathione beads, 16-mer random dsDNA library, 0.1% formaldehyde crosslink after washing; high values mean tight binding
# Conditions in all cases: protein: recombinant; tags: N-terminal GST; dsDNA, one strand shown
# ELK1 = target: T1, ELK1 (Homo sapiens, UniProt P19419 1-428)
# T1 sequence: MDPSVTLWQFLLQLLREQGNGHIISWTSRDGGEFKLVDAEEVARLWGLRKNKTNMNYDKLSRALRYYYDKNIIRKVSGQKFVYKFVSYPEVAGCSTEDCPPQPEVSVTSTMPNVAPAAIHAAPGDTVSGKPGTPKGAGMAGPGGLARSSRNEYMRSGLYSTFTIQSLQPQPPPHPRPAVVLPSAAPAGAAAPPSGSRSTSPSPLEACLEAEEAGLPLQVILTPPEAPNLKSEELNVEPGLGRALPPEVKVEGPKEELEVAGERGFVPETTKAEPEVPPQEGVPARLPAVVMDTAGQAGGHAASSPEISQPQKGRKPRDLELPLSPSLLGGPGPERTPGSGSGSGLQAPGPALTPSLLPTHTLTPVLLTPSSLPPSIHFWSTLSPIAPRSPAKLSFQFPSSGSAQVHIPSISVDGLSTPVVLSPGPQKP
# In short: (§1)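 Pools were built from human transcription factors expressed in yeast as GST fusions, captured on glutathione beads and DNA-barcoded, along with a tag-only sample. Incubation with 200 nmole of a 16-mer random double-stranded DNA library lasted 30 min at room temperature in Tris/NaCl/DTT/glycerol buffer, and was followed by washing, 0.1% formaldehyde crosslinking, proximity ligation, PCR amplification and Illumina NextSeq500 sequencing. Binding signal is the quotient of each hexamer's read frequency for a factor and its frequency for the tag-only sample.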
# GABPA = target: T2, GABPA (Homo sapiens, UniProt Q06546 1-454)
# T2 sequence: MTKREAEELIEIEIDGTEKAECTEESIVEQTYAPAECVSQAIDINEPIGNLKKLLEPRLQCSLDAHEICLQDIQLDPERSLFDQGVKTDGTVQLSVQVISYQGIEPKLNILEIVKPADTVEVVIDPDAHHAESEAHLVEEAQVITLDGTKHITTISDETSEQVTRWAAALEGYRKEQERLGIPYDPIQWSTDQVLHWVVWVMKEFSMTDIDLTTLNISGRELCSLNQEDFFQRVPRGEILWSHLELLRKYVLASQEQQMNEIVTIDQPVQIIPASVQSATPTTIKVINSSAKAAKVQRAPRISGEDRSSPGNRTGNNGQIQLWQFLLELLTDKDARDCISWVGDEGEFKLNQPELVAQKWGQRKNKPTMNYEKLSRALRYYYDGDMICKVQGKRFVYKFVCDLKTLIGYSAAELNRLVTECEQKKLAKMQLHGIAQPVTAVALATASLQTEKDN
# In short: as §1
# ERG = target: T3, ERG (Homo sapiens, UniProt P11308 1-479)
# T3 sequence: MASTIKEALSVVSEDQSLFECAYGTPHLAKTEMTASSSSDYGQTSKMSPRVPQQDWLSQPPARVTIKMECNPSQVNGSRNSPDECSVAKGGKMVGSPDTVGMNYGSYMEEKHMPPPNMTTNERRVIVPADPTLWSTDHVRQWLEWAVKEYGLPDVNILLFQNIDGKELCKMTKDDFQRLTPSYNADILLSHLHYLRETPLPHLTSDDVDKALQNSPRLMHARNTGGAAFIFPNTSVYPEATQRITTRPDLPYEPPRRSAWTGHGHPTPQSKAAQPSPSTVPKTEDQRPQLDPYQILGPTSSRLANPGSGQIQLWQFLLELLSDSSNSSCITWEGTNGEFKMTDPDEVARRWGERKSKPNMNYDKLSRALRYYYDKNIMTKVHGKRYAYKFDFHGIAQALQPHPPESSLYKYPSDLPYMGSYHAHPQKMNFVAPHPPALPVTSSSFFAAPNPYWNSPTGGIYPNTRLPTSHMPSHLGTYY
# In short: as §1
# ELF1 = ELF1 (Homo sapiens, UniProt P32519 1-619)
# ELF1, sequence (P32519 whole entry): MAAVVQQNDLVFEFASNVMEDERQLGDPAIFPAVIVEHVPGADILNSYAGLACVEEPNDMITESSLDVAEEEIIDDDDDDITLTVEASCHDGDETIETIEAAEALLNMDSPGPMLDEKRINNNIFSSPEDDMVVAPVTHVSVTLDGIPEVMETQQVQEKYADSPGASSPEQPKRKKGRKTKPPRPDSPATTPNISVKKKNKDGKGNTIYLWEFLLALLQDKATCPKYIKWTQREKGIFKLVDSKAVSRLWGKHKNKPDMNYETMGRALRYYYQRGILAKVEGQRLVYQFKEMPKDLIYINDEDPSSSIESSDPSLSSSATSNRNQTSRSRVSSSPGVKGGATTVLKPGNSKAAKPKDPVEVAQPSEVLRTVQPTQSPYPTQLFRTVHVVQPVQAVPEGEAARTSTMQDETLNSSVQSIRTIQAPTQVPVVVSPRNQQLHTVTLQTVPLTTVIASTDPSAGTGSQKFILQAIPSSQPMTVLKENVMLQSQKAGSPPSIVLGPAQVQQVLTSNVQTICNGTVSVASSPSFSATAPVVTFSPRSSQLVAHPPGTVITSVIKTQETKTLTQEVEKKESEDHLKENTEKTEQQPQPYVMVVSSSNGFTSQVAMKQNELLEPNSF
# In short: as §1
# FEV = target: T4, FEV (Homo sapiens, UniProt Q99581 1-238)
# T4 sequence: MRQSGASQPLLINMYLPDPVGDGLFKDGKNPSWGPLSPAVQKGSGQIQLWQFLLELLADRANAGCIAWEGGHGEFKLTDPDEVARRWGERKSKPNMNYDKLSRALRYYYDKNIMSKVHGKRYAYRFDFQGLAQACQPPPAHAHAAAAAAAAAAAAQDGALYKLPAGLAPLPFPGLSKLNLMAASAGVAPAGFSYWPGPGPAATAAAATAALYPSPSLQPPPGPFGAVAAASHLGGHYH
# In short: as §1
# ETV5 = ETV5 (Homo sapiens, UniProt P41161 1-510)
# ETV5, sequence (P41161 whole entry): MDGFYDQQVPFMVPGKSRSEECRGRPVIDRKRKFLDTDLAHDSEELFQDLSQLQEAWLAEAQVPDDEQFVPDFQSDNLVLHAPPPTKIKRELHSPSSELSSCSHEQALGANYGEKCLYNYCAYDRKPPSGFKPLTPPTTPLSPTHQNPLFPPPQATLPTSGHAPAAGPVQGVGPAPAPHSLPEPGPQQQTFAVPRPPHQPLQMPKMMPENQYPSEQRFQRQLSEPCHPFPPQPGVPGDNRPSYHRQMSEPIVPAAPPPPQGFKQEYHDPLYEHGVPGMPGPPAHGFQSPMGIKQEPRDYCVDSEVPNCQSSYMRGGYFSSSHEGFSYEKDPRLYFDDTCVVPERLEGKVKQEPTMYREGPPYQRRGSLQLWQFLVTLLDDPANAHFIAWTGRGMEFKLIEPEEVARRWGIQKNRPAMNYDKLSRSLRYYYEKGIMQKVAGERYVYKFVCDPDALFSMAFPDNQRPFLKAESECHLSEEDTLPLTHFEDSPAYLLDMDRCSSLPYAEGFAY
# In short: as §1
# ELF4 = ELF4 (Homo sapiens, UniProt Q99607 1-663)
# ELF4, sequence (Q99607 whole entry): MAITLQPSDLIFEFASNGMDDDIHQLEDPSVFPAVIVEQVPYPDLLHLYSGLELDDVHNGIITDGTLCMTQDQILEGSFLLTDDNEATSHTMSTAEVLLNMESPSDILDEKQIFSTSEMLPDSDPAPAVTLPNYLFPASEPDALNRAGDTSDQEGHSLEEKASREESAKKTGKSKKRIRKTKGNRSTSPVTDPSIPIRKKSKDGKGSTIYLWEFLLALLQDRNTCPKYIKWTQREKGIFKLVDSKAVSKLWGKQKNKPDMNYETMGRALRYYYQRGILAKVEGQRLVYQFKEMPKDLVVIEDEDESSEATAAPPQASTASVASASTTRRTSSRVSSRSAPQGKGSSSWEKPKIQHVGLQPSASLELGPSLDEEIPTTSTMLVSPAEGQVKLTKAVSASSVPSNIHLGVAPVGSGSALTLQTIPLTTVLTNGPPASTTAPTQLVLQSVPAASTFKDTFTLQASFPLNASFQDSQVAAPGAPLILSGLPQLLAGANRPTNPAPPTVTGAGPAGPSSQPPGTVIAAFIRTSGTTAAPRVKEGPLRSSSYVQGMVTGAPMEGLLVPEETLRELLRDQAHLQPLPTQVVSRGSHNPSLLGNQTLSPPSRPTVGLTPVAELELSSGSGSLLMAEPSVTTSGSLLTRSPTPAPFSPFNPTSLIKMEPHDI
# In short: as §1
# ELK4 = target: T5, ELK4 (Homo sapiens, UniProt P28324-2 1-405)
# T5 sequence: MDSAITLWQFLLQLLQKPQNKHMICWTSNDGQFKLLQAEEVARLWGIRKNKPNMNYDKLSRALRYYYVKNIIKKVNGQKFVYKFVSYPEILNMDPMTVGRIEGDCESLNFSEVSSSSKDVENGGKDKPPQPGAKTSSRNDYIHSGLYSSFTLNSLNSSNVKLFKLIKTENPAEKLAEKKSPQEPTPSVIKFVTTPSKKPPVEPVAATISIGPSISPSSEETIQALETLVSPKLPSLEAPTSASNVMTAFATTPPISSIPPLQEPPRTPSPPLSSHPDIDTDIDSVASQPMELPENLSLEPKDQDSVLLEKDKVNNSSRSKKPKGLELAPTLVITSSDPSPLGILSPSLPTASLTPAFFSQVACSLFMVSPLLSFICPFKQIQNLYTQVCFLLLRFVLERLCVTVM
# In short: as §1
# ERF = target: T6, ERF (Homo sapiens, UniProt P50548 1-548)
# T6 sequence: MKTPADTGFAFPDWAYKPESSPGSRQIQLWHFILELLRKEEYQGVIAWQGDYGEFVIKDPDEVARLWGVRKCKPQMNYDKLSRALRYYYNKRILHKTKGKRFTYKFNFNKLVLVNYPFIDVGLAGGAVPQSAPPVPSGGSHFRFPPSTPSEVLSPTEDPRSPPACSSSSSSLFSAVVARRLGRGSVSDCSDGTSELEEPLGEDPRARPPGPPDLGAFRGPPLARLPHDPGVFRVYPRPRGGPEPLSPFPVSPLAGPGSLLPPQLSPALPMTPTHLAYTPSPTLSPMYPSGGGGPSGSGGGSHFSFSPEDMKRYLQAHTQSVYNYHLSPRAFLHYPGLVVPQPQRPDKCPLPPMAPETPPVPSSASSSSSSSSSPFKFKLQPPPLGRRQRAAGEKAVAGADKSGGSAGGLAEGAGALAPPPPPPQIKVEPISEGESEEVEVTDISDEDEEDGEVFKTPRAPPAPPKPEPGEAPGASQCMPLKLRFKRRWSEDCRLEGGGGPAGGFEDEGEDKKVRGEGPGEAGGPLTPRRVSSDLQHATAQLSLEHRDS
# In short: as §1
# ETS2 = target: T7, ETS2 (Homo sapiens, UniProt P15036 1-469)
# T7 sequence: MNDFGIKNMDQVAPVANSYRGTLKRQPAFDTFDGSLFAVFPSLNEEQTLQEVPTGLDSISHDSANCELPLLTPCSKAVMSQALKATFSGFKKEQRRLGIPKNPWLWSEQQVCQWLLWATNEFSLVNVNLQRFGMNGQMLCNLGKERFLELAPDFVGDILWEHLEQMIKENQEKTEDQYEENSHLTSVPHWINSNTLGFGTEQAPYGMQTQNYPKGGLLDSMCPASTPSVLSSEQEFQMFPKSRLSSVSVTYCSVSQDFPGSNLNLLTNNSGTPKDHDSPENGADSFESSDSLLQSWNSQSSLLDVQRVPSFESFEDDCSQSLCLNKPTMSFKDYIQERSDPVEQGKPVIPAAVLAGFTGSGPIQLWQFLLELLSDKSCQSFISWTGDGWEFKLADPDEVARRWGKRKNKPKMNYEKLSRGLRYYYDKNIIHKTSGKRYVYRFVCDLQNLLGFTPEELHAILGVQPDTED
# In short: as §1
# ETV6 = ETV6 (Homo sapiens, UniProt P41212 1-452)
# ETV6, sequence (P41212 whole entry): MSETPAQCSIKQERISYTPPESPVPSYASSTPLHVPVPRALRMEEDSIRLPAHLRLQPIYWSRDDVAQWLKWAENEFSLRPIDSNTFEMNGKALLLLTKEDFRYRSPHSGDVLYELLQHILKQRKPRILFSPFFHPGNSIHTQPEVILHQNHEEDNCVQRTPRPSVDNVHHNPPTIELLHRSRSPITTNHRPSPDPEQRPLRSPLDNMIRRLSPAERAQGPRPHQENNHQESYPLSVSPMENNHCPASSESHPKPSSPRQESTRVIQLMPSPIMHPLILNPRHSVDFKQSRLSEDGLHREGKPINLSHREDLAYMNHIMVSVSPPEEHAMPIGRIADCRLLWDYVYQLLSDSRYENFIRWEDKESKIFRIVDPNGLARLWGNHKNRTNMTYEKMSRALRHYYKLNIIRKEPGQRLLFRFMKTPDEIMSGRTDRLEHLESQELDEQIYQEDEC
# In short: as §1
# ETV1 = ETV1 (Homo sapiens, UniProt P50549 1-477)
# ETV1, sequence (P50549 whole entry): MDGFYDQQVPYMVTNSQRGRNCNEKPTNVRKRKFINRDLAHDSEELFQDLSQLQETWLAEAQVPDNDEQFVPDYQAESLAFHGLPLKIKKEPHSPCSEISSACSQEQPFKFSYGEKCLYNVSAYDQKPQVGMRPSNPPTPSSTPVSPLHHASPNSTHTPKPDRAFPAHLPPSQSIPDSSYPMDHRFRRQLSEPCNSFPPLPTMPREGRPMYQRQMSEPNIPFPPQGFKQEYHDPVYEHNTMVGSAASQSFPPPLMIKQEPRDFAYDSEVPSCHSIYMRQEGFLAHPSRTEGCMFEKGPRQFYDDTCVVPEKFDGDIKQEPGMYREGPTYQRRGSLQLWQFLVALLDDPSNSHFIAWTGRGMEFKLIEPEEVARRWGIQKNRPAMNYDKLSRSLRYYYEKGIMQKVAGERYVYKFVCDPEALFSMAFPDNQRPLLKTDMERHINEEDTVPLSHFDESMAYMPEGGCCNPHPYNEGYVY
# In short: as §1
# SPDEF = target: T8, SPDEF (Homo sapiens, UniProt O95238 1-335)
# T8 sequence: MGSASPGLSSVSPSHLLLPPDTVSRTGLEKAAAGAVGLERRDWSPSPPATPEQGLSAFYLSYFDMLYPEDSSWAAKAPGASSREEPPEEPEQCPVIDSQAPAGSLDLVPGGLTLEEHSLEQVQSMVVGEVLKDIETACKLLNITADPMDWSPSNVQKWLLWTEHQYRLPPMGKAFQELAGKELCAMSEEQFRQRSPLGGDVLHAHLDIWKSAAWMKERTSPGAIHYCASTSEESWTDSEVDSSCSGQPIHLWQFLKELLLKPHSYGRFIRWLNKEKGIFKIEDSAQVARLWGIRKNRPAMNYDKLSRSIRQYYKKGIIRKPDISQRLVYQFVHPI
# In short: as §1
# ETV7 = target: T9, ETV7 (Homo sapiens, UniProt Q9Y603 1-341)
# T9 sequence: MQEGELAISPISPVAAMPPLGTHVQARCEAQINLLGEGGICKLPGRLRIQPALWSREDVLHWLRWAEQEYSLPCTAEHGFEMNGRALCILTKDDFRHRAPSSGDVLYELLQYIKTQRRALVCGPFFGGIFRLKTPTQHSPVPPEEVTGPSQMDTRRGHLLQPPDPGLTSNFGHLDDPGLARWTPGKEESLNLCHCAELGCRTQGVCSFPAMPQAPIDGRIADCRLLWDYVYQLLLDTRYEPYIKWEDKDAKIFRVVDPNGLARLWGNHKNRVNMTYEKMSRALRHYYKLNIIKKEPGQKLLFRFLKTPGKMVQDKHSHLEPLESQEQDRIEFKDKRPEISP
# In short: as §1
# ETV3 = target: T10, ETV3 (Homo sapiens, UniProt P41162-2 1-143)
# T10 sequence: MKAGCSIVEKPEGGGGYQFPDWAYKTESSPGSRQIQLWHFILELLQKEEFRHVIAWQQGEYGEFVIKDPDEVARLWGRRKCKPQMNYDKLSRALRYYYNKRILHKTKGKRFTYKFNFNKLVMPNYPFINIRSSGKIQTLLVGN
# In short: as §1
Sequence,binding signal (ELK1),binding signal (GABPA),binding signal (ERG),binding signal (ELF1),binding signal (FEV),binding signal (ETV5),binding signal (ELF4),binding signal (ELK4),binding signal (ERF),binding signal (ETS2),binding signal (ETV6),binding signal (ETV1),binding signal (SPDEF),binding signal (ETV7),binding signal (ETV3)
CGCCCA,"1.13 fold enrichment (6-mer frequency, TF over GST control)","1.11 fold enrichment (6-mer frequency, TF over GST control)","1.06 fold enrichment (6-mer frequency, TF over GST control)","1.04 fold enrichment (6-mer frequency, TF over GST control)","1.02 fold enrichment (6-mer frequency, TF over GST control)","1.01 fold enrichment (6-mer frequency, TF over GST control)","1.04 fold enrichment (6-mer frequency, TF over GST control)","1.04 fold enrichment (6-mer frequency, TF over GST control)","1.08 fold enrichment (6-mer frequency, TF over GST control)","1.04 fold enrichment (6-mer frequency, TF over GST control)","1.09 fold enrichment (6-mer frequency, TF over GST control)",,,,
GAAGCC,"1.06 fold enrichment (6-mer frequency, TF over GST control)","1 fold enrichment (6-mer frequency, TF over GST control)","1.08 fold enrichment (6-mer frequency, TF over GST control)",,"1.05 fold enrichment (6-mer frequency, TF over GST control)","1.07 fold enrichment (6-mer frequency, TF over GST control)","1.04 fold enrichment (6-mer frequency, TF over GST control)","1.01 fold enrichment (6-mer frequency, TF over GST control)",,"1.01 fold enrichment (6-mer frequency, TF over GST control)","1.09 fold enrichment (6-mer frequency, TF over GST control)","1.04 fold enrichment (6-mer frequency, TF over GST control)","1.01 fold enrichment (6-mer frequency, TF over GST control)","1.12 fold enrichment (6-mer frequency, TF over GST control)","1 fold enrichment (6-mer frequency, TF over GST control)"

# Source: publication PMC7862700, “An all-to-all approach to the identification of sequence-specific readers for epigenetic DNA modifications on cytosine”
